aSyn 5UTR inh: 5' untranslated region of α-synuclein, MLPCN primary screen; alpha-synuclein 5'UTR reporter, inhibitor activity; inhibition, % (tested at 7.5 µM); actives 0.82% (n = 300,000); in the data active = inhibition above about 60%;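 note: H4 neuroglioblastoma cells stably carrying SNCA 5'UTR luciferase fusion; 0% = DMSO wells and 100% = positive control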
Ba/F3 V617F tox: lowers viability of Ba/F3 cells expressing EpoR and JAK2V617F; ATP luminescence; inhibition, % at 5.6 µM; actives 1.1% (n = 220,000); AID 1446;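 active = inhibition above the campaign mean plus 3 SD over all tested compounds, cut at about 24% in these data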;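 note: cytokine-independent growth of Ba/F3 cells driven by EpoR plus mutant JAK2; 0% = DMSO-treated cells and 100% = JAK inhibitor I control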
KLF5 inh: suppresses KLF5 promoter-driven expression; DLD-1 KLF5 promoter-luciferase reporter, luminescence; inhibition, % at 5 µM; actives 0.23% (n = 290,000);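 active = inhibition above a per-plate limit of that plate's mean compound inhibition plus 3 SD, cut at about 60% in these data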;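 note: 0% = DMSO wells and 100% = LY294002 at 200 µM; higher means less KLF5 promoter-driven luciferase light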
IEC-6 tox: IEC-6 cytotoxicity, counter-screen for KLF5 inhibitors; luminescence viability; actives 0.78% (n = 290,000); AID 1825; inhibition, % at 5 µM; in the data active = inhibition above about 22%;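 note: 0% = plate median of test compound wells and 100% = cytotoxic reference compound wells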
BaF3 tox: counter-screen for JAK2V617F inhibitors: parental Ba/F3 viability inhibitors; actives 1.1% (n = 220,000); inhibition, % at 5.6 µM; CellTiter-Glo ATP luminescence;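 active = inhibition above a per-campaign cutoff, the mean inhibition of all tested compounds plus 3 SD, cut at about 27% in these data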;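 note: 0% = DMSO wells and 100% = JAK Inhibitor I control wells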
APP transl inh: APP translation inhibition | SH-SY5Y APP 5'UTR-luciferase reporter, luminescence | inhibition, % at 2 µM | actives 0.82% (n = 190,000) | AID 1285;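 active = inhibition above a set limit, derived from the sample mean plus 3 SD, cut at about 45% in these data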
Numbers without * were called inactive; . = no result shown. Most compounds without a hit are left out; they make up all but 2.2% or so of the library.

SMILES | aSyn 5UTR inh | Ba/F3 V617F tox | KLF5 inh | IEC-6 tox | BaF3 tox | APP transl inh
COc1ccc(-c2nnc(NC(=O)c3ccc(S(=O)(=O)N4CCc5ccccc5C4)cc3)o2)cc1 | 73* | 6 | -21 | -7 | 9 | 4
COc1ccc2cc(CCNC(=O)c3ccc(S(=O)(=O)N4CCOCC4)cc3)c(=O)[nH]c2c1 | 2 | . | -10 | -12 | . | .
Cc1c(NS(=O)(=O)c2ccc(N)cc2)c(=O)n(-c2ccccc2)n1C | -19 | . | -7 | -3 | . | .
Cc1cc(C)c(N=Cc2c(O)c3ccccc3oc2=O)c(C)c1 | -28 | . | -63 | -8 | . | .
COc1cccc(-c2nnc3n2N=C(c2cc(OC)ccc2OC)CS3)c1 | 29 | -1 | -8 | -4 | 0 | -9
O=C1CN(S(=O)(=O)c2ccc(Cl)cc2)c2ccccc2N1 | 10 | . | -7 | -1 | . | .
CCN(c1ccccc1C)S(=O)(=O)c1cc2c3c(c1)CCC(=O)N3CCC2 | 7 | . | -25 | -2 | . | .
COc1ccc(COC(=O)c2cc([N+](=O)[O-])ccc2N2CCOCC2)cc1F | 68* | . | . | . | . | .
Cc1ccc(N2C(N)=NC(N)=NC2(C)C)c(C)c1 | 6 | 87* | -1 | -2 | 100* | -3
Cc1cc(C)cc(NC(=O)C2CCN(C(=O)c3cccs3)CC2)c1 | 15 | . | -31 | -3 | . | .
Cc1ccc(C(=O)Nc2cccc(C(F)(F)F)c2)cc1NC(=O)c1ccno1 | 95* | . | . | . | . | .
Cc1nc2c(-c3ccc(F)cc3)c(C)nn2c(C)c1CCC(=O)Nc1ccccc1 | 24 | -2 | -13 | 2 | 1 | .
Cc1oc(-c2ccc(-c3ccccc3)cc2)nc1CN(CCO)C(C)C | -182 | . | -103 | 4 | . | .
CCCc1cc(-c2nc(N)ncc2-c2ccc3c(c2)OCCCO3)c(O)cc1OC | 62* | -2 | -13 | 10 | 1 | -8
O=C(Nc1ccc2c(c1)OCCO2)c1ccccn1 | 88* | 7 | -41 | 8 | 14 | -107
Cc1cc(S(=O)(=O)N2CCN=C2c2ccccc2)ccc1F | 35 | 1 | -35 | 1 | 3 | -7
CC(C)c1nnc(SCC(=O)NC2CCCC2)n1C | 1 | . | 11 | 4 | . | .
O=C(c1ccccc1)N1CCSc2sccc2C1=O | 97* | 2 | 10 | 2 | -1 | 28
Brc1ccc(C=Nc2ccc(Nc3ccccc3)cc2)s1 | 13 | 2 | 4 | 7 | 8 | 45*
COc1ccccc1-n1nnnc1SCC(=O)Nc1cc(C)on1 | 13 | -1 | 11 | 6 | 2 | -4
CO/N=C\CC(=O)Nc1ccc(Oc2ccccc2)cc1 | 21 | 2 | 7 | 10 | 2 | 68*
c1ccc2nc(-c3nc4ccccc4[nH]3)ccc2c1 | 74* | 12 | -64 | 10 | 15 | -192
CC(=O)c1ccc(C(=O)N2CCc3c([nH]c4ccccc34)C2c2cccc(C)n2)s1 (stereo not given) | 15 | -2 | -11 | 4 | -2 | .
Cc1ccc(C(=O)Nc2cccc(C(F)(F)F)c2)cc1NC(=O)c1cnnc2ccccc12 | 64* | . | . | . | . | .
COc1ccc(/C=C2\SC(=S)N(CCC(=O)NC3C=CS(=O)(=O)C3)C2=O)cc1 (stereo not given) | 66* | . | -36 | 1 | . | .
SMILES | aSyn 5UTR inh | Ba/F3 V617F tox | KLF5 inh | IEC-6 tox | BaF3 tox | APP transl inh
COc1ccc(OC)c(-n2nnnc2SCC(=O)N2CCN(C(=O)c3ccco3)CC2)c1 | 10 | 1 | -25 | 0 | 41* | 3
CC1CCCCN1c1ncnc(N)c1[N+](=O)[O-] (stereo not given) | 15 | 0 | -5 | -2 | -4 | 0
CCOC(=O)c1c(C)n(-c2ccc(C)cc2)c2ccc(OCC(O)CNCC3CCCO3)cc12 (stereo not given) | 75* | -1 | 1 | 3 | 0 | 7
Cc1ccc(C(=O)NCC(=O)N/N=C/c2cccs2)cc1C | 12 | -2 | 0 | 0 | 2 | -4
Cc1cc(C(=O)NN=C2C3CC4CC(C3)CC2C4)c2ccccc2n1 | 18 | -3 | 7 | 7 | 2 | 76*
Cc1csc(NC(=O)c2ccc(N3CCCC3=O)cc2)n1 | 101* | -3 | -121 | -2 | 10 | -47
C=C(C)COc1ccc(-c2[nH]ncc2-c2ccc(Br)cc2)c(O)c1 | 91* | 10 | 23 | 5 | 4 | 79*
COc1ccc(NC(=O)C(NS(=O)(=O)c2cccs2)C(C)C)cc1Cl (stereo not given) | 1 | . | -5 | -1 | . | .
COc1cccc(NC(=O)CSc2nc3c(sc4ccccc43)c(=O)n2CCCN2CCCC2)c1 | -16 | . | -25 | -1 | . | .
N#Cc1c(-c2ccccc2)nc(-c2ccccc2)[nH]c1=O | 32 | 6 | -12 | 3 | 7 | -1
Cc1cccc2sc(NC(=O)c3cccc(S(=O)(=O)N4CCc5ccccc54)c3)nc12 | -1 | 0 | -8 | 0 | 1 | 2

Assay outcomes: PubChem BioAssay, several laboratories
